Test results reported in ChEMBL document CHEMBL3988442, “University of Dundee, Small-Polar-MMV Screening Library” (2021).
The whole screen tested about 48,000 compounds, of which about 13,000 (27%) showed an effect of 50% or more. The list shows a part of the results.

system: Wolbachia pipientis; assay: Anti-Wolbachia Cell-Based Screen; assay type: functional; set-up: scale not given: in the data most compounds retested in dose-response had high values; conditions: 5 µM

Compound | Percent Effect
N#Cc1cn(C2CC2)c(=O)n(Cc2noc(-c3cccs3)n2)c1=O | 11.53%
Cc1nc(CN(C)C2CCN(CC(=O)N3CCOCC3)C2)no1 (centres undefined) | -5.301%
CSc1ncccc1C(=O)N1C[C@H]2CC[C@@H]1CN(c1ncccn1)C2 | -10.71%
CCN1CCN(C[C@@H]2CN(c3ncccc3C(F)(F)F)C[C@@H]2CO)CC1 | -2.806%
Nc1ncccc1C(=O)NCc1cccc(Cl)c1 | 135.3%
CCC(=O)N1CCc2[nH]cnc2C12CCN(C(=O)c1snnc1C)CC2 | 7.824%
CCC(CNC(=O)Nc1cnn(CC)c1)N1CCCC1 (centres undefined) | -8.538%
COCC(=O)NCc1cc(=O)n2c(n1)CN(Cc1ccoc1)CCC2 | 84.57%
COCCOc1ncccc1CNCc1c(C)nn(C)c1N(C)C | 5.631%
Cc1nc(CN2CCC3(CC2)NC(=O)CC3c2cccnc2)cs1 (centres undefined) | 101%
CC(=O)c1ccc(NC(=O)NC(C(=O)N(C)C)C(C)C)cc1 (centres undefined) | -8.422%
COc1ccc(NC(=O)CSc2nc(C)c(C)c(C)c2C#N)cn1 | 14.78%
O=C1NCCN1C1CCN(Cc2coc(-c3ccccc3)n2)CC1 | 93.32%
Cc1ccc(OCCNC(=O)C(C)n2cncn2)cc1 (centres undefined) | -5.656%
CSC(C)(C)CNC(=O)NCC[S+]([O-])c1ccccc1F (centres undefined) | 3.709%
Cc1cnc(N2CCc3c(c(COc4cncnc4)nn3C)C2)nc1 | 94.36%
COCCNC(=O)[C@]12COC[C@H]1CN(c1cc(OC)ncn1)C2 | -2.209%
CC(=O)N1CCC(Nc2cccc(OC(F)F)c2C)CC1 | -10.39%
NC(=O)C1CCCN1Cc1ccccc1NC(=O)Cc1cccc(F)c1 (centres undefined) | -5.666%
Cn1cc(NC(=O)c2ccccn2)cc(Cl)c1=O | -1.878%
CC1CN(c2ncnc3ccccc23)CCO1 (centres undefined) | -1.794%
Cc1cc(Nc2cnccn2)cc(C2CCCN2)n1 (centres undefined) | 103.5%
O=C(CN1C[C@H]2CC[C@@H]1CN(Cc1ccccn1)C2)NCc1cccs1 | 1.062%
CC(C(=O)NCC(C)(C)c1ccc2c(c1)OCO2)n1ccnc1 (centres undefined) | 97.89%
CCOc1cc(C(=O)N2CCCC(c3noc(C)n3)C2)ccn1 (centres undefined) | -8.742%
CN(C)c1ccc(C(O)CNS(=O)(=O)C2CC2)cc1 (centres undefined) | -7.172%
CC(C)(CNC(=O)C1CCCCN1S(C)(=O)=O)N1CCOCC1 (centres undefined) | 1.375%
c1cc2n(n1)CC(CNCc1ccc(OC3CCCC3)nc1)CN2 (centres undefined) | 90.58%
CC(C)(C)c1nnc(CN2CCCC(Cn3cncn3)C2)o1 (centres undefined) | 3.207%
